Some test systems named below: SN12C renal; UO-31 renal; ACHN renal; CAKI-1 renal; A498 renal; CCRF-CEM leukemia; MOLT-4 leukemia; SR leukemia; RPMI-8226 leukemia; OVCAR-8 ovarian; OVCAR-5 ovarian; SK-OV-3 ovarian; IGROV1 ovarian; OVCAR-3 ovarian; HS 578T breast; NCI/ADR-RES ovarian; OVCAR-4 ovarian; TK-10 renal.
Common to all, as to assay: NCI-60 one-dose screen, 48 h (100 = growth as untreated, 0 = no growth, -100 = all killed)
Common to all, as to details: 10 µM unless noted

SMILES strings stand for the structures. About 83,000 compounds went through this panel and 20% of them were active in at least one assay; those are over-represented in the sample as a whole.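 Assay: single dose, 48 h. Readout: percent growth (0 = no net growth; negative = cell death). Active: <10.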 A number with no mark means an inactive call. Active and inactive are the calls of the source.

For the molecule `Cc1ccc(NC(=O)c2sc3nc4c(cc3c2N)C(=O)CCC4)cc1`, the growth is 87.8% in the assay on SN12C renal; 84.8% with UO-31 renal; 89.9% in the assay with ACHN renal; 56.6% in the assay with CAKI-1 renal; -3.97% (active) in the assay on A498 renal; 70.9% in the assay with CCRF-CEM leukemia. The growth was 95.9% in the assay on MOLT-4 leukemia; 63.1% with SR leukemia; 93.4% in the assay on RPMI-8226 leukemia; 98.3% with OVCAR-8 ovarian; 78.6% in the assay on OVCAR-5 ovarian; 37.5% in the assay with SK-OV-3 ovarian. In addition, the growth in the assay with IGROV1 ovarian was 95.9%; with OVCAR-3 ovarian, 133%; in the assay with HS 578T breast it was 107%; in the assay on NCI/ADR-RES ovarian it was 98.2%.
On to `COc1cc(/C=C/c2cc(/C=C/c3ccc(O)c(OC)c3)n(C(=O)Cc3ccccc3)n2)ccc1O`, for which the growth is 9.07% (active) in the assay on SN12C renal; -9.97% (active) with UO-31 renal; 5.4% (active) in the assay on ACHN renal; 20.9% with CAKI-1 renal; -9.09% (active) in the assay with A498 renal; 0.172% (active) with CCRF-CEM leukemia. For the same molecule, the growth is 1.08% (active) with MOLT-4 leukemia; 4.44% (active) with SR leukemia; -34.2% (active) in the assay with RPMI-8226 leukemia; -17% (active) with OVCAR-8 ovarian; -18.7% (active) with OVCAR-5 ovarian; 7.27% (active) in the assay with OVCAR-4 ovarian. In addition, the growth in the assay with IGROV1 ovarian is 11.4%; with OVCAR-3 ovarian, 1.55% (active); in the assay on HS 578T breast, 9.84% (active); in the assay with NCI/ADR-RES ovarian it was 21.7%.
Regarding `CC(=O)/C(=C/c1ccc(Cl)cc1)C(=O)c1ccccc1`, the growth in the assay with SN12C renal is 85.4%; with UO-31 renal it was 65.5%; with TK-10 renal, 101%; with ACHN renal, 99.4%; in the assay on CAKI-1 renal, 85.2%; with MOLT-4 leukemia it was 62%. Besides, the growth in the assay with RPMI-8226 leukemia is 34.8%; in the assay on OVCAR-8 ovarian, 89.2%; in the assay with OVCAR-5 ovarian, 111%; in the assay on OVCAR-4 ovarian it was 79.7%; with SK-OV-3 ovarian, 101%; in the assay on IGROV1 ovarian it was 91.6%. For the same molecule, the growth with OVCAR-3 ovarian is 91.3%; in the assay with NCI/ADR-RES ovarian, 85.2%.

(Values after PubChem BioAssay (NCI).)
